The values that follow come from PubChem BioAssay.

Inconclusive results are not listed. Calls of active or inactive are those of the source.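 Rule for the calls, unless noted: active = percent response above 42, roughly 3 SD of non-fluorescent test compounds; inactive = the rest.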

A short description of experiment [1]: yeast TOR pathway RPL19A-GFP modulators, primary screen, cell-based, S. cerevisiae, multiplex flow cytometry (AID 1862; in the data active = percent of DMSO control GFP below about 86%;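 note: lower values mimic rapamycin by blocking the RPL19A rise seen in DMSO cells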). The conditions noted are these: S. cerevisiae RPL19A-GFP strain, flow cytometry fluorescence, 3 h; at 10 µM; stronger effect = lower value.
The nature of experiment [2]: modulators of MEP2-GFP levels in yeast, primary screen, S. cerevisiae, multiplex flow cytometry (AID 1867;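 active = GFP response, as percent of the DMSO control, above the screen-wide mean plus 3 SD, about 139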;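 note: median GFP channel fluorescence of barcode-gated MEP2-GFP cells measured by flow cytometry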). Particulars: S. cerevisiae MEP2-GFP strain, 3 h, at 10 µM, stronger effect = higher value, 100% means same as DMSO wells.
Experiment [3] in a line: modulators of CIT2-GFP expression in yeast, primary screen, S. cerevisiae, GFP fusion, multiplex flow cytometry (AID 1870;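 active = percent response above a set limit, the screen-wide mean plus 3 SD, cut at about 130% in these data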;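 note: barcoded CIT2-GFP strain pooled with four other GFP strains with rapamycin as positive control; median GFP fluorescence per well over plate mean of DMSO wells so 100% = DMSO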). Particulars: 3 h, at 10 µM, stronger effect = higher value.
The nature of experiment [4]: modulators of LAP4-GFP expression in yeast, primary screen, S. cerevisiae, multiplex flow cytometry (AID 1873;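 active = GFP signal, as percent of the solvent control, above the screen mean plus 3 SD, about 149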). The conditions noted are these: 3 h, at 10 µM, stronger effect = higher value.
Experiment [5] in a line: modulators of AGP1-GFP expression in yeast TOR pathway, primary screen, cell-based, multiplex flow cytometry, S. cerevisiae (AID 1887;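 active = GFP signal above the screen-wide mean plus 3 SD, that is over about 124.5% of the solvent control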;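 note: AGP1-GFP fusion strain of S. cerevisiae within a five-strain barcoded multiplex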). The conditions noted are these: 3 h, at 10 µM, stronger effect = higher value.
A short description of experiment [6]: inhibitors of CD8+ T cell-vesicle binding, pilot screen, LFA-1/ICAM-1 modulator project, MLPCN validation set, flow cytometry (AID 2523;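 active = response below a set limit, under 55% cells CD8-positive and vesicle-bound, and CD8 cells' 90th-percentile brightness under 279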;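 for vesicle binding response: mean PE anti-B7-1 fluorescence of CD8+ cells relative to row control; 100% = QL9-loaded vesicles with DMSO vehicle in the same plate row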). The conditions noted are these: 2C mouse CD8+ T cells, at 7 µM, stronger effect = lower value; double positive events: measured here: CD8+/vesicle+ event percentage.
For experiment [7], the target named is Integrin beta-1 (Homo sapiens) + Integrin alpha-4 (Homo sapiens) (UniProt P13612+P05556). Briefly: inhibition of HUTS-21 binding to VLA-4, pilot screen, VLA-4 allosteric modulator project, U937 cells, HUTS-21 mAb, flow cytometry, validation set (AID 2674;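 active = inhibition above 50%, about 3 SD of the validation set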;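 note: antibody binding induced by the VLA-4 ligand LDV present at three times its Kd; 0% = LDV ligand with antibody and no compound and 100% = antibody without LDV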). Particulars: HUTS-21 LIBS mAb binding, at 6.7 µM, stronger effect = higher value, binding induced by LDV ligand.
Integrin beta-1 (Homo sapiens) + Integrin alpha-4 (Homo sapiens), sequence (P05556 whole entry, looked up): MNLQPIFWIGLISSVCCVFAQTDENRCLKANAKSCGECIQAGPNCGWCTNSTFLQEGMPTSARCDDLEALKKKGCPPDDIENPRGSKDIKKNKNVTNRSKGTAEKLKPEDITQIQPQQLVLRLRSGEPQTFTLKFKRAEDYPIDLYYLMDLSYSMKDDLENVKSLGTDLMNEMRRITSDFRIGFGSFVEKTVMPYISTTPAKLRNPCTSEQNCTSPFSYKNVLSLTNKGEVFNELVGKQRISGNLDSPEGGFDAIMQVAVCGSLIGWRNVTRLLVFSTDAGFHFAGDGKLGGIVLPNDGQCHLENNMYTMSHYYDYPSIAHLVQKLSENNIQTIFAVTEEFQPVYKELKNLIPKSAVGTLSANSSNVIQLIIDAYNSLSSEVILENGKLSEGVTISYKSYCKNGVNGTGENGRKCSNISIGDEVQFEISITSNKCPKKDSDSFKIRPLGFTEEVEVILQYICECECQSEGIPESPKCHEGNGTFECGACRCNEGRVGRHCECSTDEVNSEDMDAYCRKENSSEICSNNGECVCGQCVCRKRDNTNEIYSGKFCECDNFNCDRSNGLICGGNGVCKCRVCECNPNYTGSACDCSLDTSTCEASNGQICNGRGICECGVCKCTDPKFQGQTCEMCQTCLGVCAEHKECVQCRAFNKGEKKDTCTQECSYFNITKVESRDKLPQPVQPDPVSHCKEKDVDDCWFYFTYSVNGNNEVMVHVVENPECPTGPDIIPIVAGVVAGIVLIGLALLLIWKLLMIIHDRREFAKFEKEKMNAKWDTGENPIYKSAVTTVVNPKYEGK
Integrin beta-1 (Homo sapiens) + Integrin alpha-4 (Homo sapiens), sequence (P13612 whole entry, looked up): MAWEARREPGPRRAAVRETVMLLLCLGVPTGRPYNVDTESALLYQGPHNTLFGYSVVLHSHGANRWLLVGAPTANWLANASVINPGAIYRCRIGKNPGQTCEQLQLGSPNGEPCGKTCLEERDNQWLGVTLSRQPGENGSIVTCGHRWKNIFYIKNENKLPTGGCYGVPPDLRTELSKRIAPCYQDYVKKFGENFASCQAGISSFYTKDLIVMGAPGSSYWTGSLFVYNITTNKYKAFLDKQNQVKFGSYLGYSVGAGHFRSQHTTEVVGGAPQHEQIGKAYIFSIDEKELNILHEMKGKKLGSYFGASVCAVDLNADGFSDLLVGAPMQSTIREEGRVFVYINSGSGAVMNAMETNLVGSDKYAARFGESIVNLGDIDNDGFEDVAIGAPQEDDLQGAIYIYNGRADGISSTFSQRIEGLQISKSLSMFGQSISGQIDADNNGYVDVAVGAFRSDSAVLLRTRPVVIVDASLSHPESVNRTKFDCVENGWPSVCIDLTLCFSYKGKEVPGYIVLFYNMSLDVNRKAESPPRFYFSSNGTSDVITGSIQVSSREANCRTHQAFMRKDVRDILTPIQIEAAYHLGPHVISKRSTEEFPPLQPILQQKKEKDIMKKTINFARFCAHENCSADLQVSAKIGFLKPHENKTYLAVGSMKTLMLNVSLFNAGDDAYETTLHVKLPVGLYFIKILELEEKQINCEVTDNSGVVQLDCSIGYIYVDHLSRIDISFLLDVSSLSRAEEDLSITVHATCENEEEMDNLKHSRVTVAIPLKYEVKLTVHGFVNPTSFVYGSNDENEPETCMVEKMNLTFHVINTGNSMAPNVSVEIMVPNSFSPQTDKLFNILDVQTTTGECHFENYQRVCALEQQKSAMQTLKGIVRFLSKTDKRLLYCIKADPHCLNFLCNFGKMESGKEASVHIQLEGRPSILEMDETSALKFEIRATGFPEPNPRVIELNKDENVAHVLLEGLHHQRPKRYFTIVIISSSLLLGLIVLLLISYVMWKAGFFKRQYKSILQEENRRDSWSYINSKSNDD
A short description of experiment [8]: superoxide lowering in aged yeast cells, pilot screen, validation compound set (AID 2706;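 active = superoxide response below 65% of plate, a cut near 3 SD across the whole screen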;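 note: yeast exposed to compound for one week at 30 degrees C before staining; 100% = mean of all compound wells on the same plate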). The conditions noted are these: S. cerevisiae aging, superoxide DHE fluorescence; at 10 µM; stronger effect = lower value.
In experiment [9] the target is Beta-adrenergic receptor kinase 1 (Homo sapiens) (UniProt P25098). Description: GRK2 binders displacing RNA aptamer, biochemical, validation, human GRK2, bead flow cytometry (AID 488806;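 active = aptamer binding inhibition above 30%, about 3 SD of noise from non-fluorescent compounds; inactive = inhibition at or below 30%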). The conditions noted are these: bead-bound GRK2, FAM-aptamer displacement, at 10 µM, stronger effect = higher value.
Beta-adrenergic receptor kinase 1 (Homo sapiens), sequence (P25098 whole entry, looked up): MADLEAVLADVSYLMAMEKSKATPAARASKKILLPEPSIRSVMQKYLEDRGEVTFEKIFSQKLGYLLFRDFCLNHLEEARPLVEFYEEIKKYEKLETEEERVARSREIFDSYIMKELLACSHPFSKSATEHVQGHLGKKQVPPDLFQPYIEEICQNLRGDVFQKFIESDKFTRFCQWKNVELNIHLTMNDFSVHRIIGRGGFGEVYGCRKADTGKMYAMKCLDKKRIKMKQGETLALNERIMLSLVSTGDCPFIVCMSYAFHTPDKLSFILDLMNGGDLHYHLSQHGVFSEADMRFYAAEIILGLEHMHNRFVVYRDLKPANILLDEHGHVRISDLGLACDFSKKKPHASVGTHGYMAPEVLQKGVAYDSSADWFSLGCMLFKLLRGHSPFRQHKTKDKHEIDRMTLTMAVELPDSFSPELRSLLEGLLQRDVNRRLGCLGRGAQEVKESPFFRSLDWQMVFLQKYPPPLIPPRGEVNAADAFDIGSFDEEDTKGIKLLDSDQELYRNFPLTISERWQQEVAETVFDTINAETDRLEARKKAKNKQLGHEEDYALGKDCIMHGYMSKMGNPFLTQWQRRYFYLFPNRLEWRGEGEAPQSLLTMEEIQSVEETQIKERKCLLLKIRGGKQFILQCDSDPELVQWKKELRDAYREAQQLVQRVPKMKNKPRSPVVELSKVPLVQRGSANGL
For experiment [10], the target named is Beta-2 adrenergic receptor (Homo sapiens) (UniProt P07550). Briefly: beta2AR agonists driving receptor internalization, pilot screen, cell-based, FAP fluorogen, flow cytometry, validation set (AID 504459).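 Note: agonist-driven loss of surface beta2AR via internalization measured by FAP dye flow cytometry.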 The conditions noted are these: Am2.2-beta2AR cells, FAP surface receptor flow cytometry; at 10 µM; stronger effect = higher value.
Beta-2 adrenergic receptor (Homo sapiens), sequence (P07550 whole entry, looked up): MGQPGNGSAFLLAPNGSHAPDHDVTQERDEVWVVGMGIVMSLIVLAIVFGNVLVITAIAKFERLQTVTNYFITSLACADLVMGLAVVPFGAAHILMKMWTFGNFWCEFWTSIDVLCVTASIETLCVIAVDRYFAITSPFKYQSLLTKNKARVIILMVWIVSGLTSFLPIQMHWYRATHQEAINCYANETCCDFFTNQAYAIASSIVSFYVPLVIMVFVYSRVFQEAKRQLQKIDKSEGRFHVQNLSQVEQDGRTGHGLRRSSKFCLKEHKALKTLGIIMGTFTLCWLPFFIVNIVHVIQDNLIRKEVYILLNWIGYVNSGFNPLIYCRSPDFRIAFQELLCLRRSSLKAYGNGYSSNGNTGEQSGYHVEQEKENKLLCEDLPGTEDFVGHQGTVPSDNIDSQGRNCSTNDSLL
Experiment [11] addresses AP-2 complex subunit beta (Homo sapiens) (UniProt P63010). Description: inhibitors of arrestin peptide binding to AP2, pilot screen, biochemical, validation set, GST-AP2 beads, flow cytometry (AID 504541;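 active = inhibition above 54%, about 3 SD of non-fluorescent compounds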;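 note: AP2 carries R879A mutation and is captured from E. coli lysate; bead-bound FITC arrestin peptide fluorescence measuring arrestin peptide binding to AP2; 0% = DMSO wells and 100% = excess unlabeled arrestin peptide control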). Particulars: FITC arrestin peptide, at 10 µM, stronger effect = higher value, AP2 beta2 appendage fragment, R879A mutant.
Experiment [12] can be described thus: yeast V-ATPase proton transport modulators, S. cerevisiae, pHLuorin, HTS validation (AID 504600; in the data active = response above about 15%;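 note: plate controls were DMSO for no effect and reference compound for full effect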). Particulars: S. cerevisiae pHLuorin cytosolic pH, at 10 µM, stronger effect = higher value.
Experiment [13] concerns anti-desmoglein-3 scFv antibody binding to human DSG3. Description: inhibitors of anti-DSG3 scFv binding to DSG3, pilot screen, biochemical, validation compound set, bead-based, flow cytometry (AID 588368;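 active = binding below the plate cutoff, the plate median minus 3 SD, with a reading above zero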;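 note: signal is the median channel fluorescence of bead-bound GFP antibody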). Particulars: Protein G beads, DSG3-Fc, scFv-GFP binding, at 10 µM, stronger effect = lower value.
Experiment [14] in a line: inhibitors of fungal efflux pumps CDR1, CDR2, MDR1, pilot screen, validation compound set, multiplex, phenotypic (AID 588506;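 active = efflux inhibition above 0.42, the validation set average plus 4 SD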;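 note: Nile Red retained in cells so higher fluorescence means more efflux inhibition; 0 = negative control wells and 1 = enniatin B 25 µM full block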). Particulars: S. cerevisiae pump-expressing triplex, Nile Red efflux flow cytometry; at 10 µM; stronger effect = higher value; the pumps come from Candida albicans.
For experiment [15], the target named is ATP-binding cassette sub-family B member 6 (Homo sapiens) (UniProt Q9NP58). Briefly: ABCB6 transporter inhibitors, pilot screen, K562-ABCB6 cells, flow cytometry, validation set (AID 588550;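 active = inhibition above the screen-wide mean plus 3 SD, about 51%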;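 note: 0% = DMSO wells and 100% = benzethonium chloride 70 µM positive control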). The conditions noted are these: K562-ABCB6 porphyrin accumulation, 1 h, at 10 µM, stronger effect = higher value.
ATP-binding cassette sub-family B member 6 (Homo sapiens), sequence (Q9NP58 whole entry, looked up): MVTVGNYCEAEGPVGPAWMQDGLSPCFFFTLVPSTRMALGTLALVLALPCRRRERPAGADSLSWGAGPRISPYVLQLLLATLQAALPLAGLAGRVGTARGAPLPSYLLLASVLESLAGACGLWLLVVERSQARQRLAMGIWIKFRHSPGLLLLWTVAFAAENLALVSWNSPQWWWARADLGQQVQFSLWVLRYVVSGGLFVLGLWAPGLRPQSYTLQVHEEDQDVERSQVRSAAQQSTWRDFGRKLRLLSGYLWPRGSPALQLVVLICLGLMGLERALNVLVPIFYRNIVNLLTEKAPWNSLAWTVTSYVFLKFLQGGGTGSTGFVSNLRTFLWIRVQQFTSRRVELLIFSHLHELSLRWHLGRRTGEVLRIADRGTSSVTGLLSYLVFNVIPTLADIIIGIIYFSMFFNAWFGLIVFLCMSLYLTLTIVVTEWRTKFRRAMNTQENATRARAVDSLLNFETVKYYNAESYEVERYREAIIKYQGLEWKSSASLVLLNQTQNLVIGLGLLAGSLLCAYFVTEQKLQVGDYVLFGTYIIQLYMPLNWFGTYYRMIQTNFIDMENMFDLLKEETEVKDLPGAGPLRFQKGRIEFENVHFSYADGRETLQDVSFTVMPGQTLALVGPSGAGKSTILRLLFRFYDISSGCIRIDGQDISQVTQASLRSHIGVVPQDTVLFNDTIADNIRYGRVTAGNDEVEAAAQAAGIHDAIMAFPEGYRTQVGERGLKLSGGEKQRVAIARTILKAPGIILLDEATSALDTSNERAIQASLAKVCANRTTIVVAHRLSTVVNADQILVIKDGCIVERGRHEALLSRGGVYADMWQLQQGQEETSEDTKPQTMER
Experiment [16] can be described thus: promoters of myeloid differentiation in arrested cells, primary screen, cell-based, GFP/MAC1 double positive, flow cytometry, validation set (AID 588685;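 active = differentiation response of at least 50%, scaled between solvent and reference control, from cells with both markers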;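 note: compound exposure lasts four days before antibody staining and flow analysis; 0% = DMSO wells and 100% = 5 µM fulvestrant positive control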). Particulars: ER-HoxA9 marrow cells, stronger effect = higher value, normalized: vehicle 0, fulvestrant 100.

AP-2 complex subunit beta (Homo sapiens), sequence (P63010 whole entry, looked up, the tested form may be a part, one chain of several): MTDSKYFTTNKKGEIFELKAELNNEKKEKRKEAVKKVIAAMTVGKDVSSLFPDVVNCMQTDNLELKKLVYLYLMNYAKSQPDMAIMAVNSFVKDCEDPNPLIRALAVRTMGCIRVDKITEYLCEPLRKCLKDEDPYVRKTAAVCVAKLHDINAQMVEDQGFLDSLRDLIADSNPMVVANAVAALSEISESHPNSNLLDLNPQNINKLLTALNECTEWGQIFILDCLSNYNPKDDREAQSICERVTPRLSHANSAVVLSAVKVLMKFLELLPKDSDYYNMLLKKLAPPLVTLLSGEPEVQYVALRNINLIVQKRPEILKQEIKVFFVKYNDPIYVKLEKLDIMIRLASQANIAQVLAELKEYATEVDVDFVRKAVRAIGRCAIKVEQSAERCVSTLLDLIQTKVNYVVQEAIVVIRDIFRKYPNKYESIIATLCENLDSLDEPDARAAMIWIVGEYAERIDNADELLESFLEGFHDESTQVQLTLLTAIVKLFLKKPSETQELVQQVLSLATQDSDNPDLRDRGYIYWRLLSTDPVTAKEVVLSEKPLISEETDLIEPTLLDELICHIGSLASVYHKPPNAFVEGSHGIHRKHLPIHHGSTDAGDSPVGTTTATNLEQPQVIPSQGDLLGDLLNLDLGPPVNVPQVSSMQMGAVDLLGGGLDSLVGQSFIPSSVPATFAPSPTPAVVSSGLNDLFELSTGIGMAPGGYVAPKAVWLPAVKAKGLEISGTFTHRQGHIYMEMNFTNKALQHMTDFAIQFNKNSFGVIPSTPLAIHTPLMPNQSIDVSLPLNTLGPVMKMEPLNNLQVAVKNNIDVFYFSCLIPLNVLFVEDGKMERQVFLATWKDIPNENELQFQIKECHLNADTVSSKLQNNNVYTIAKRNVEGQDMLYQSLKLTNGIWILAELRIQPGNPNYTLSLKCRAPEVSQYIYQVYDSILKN

As for `O=C(O)COc1ccc2occ(C(=O)c3ccccc3)c2c1`, in experiment [1], the percent of DMSO control GFP was 99.8% (inactive). Besides, the GFP response vs DMSO in [2] was 106% (inactive); in experiment [4] it was 96% (inactive). For the same compound, in [3], the percent response of DMSO control is 101% (inactive). The GFP response, % of DMSO in experiment [5] was 92.9% (inactive). The same compound had a double positive events in [6] of 63.9%. Besides, the vesicle binding response in [6] was 180% (inactive). The values for the inhibition in experiment [7], in [11] and in experiment [15] were 15.1% (inactive), 0.98% (inactive) and 3% (inactive), respectively. Moreover, in experiment [8], the superoxide response (% of plate) is 107% (inactive). The aptamer binding inhibition in experiment [9] was 4% (inactive). Also, the figures for the response in experiment [10] and in experiment [12] were -5% (inactive) and 0.64% (inactive), respectively. Also, the binding (% of control) in experiment [13] was 94.2% (inactive). In experiment [14], the efflux inhibition (fraction of control) is -0.17 (inactive). For the same compound, in [16], the differentiation response is 7.09% (inactive).

Regarding `O=C(Nc1nc2ccccc2s1)c1ccc(F)cc1`, the percent of DMSO control GFP in experiment [1] was 100% (inactive). The GFP response vs DMSO in experiment [2] was 106% (inactive); in experiment [4], 109% (inactive). For the same compound, the percent response of DMSO control in experiment [3] was 102% (inactive). Also, the GFP response, % of DMSO in [5] is 105% (inactive). The same compound came in with a double positive events in experiment [6] of 59.5%. Moreover, the vesicle binding response in [6] was 297% (inactive). For the same compound, the inhibition in [7] is -4.52% (inactive); in experiment [11] it was -2.74% (inactive); in experiment [15] it was 9% (inactive). For the same compound, the superoxide response (% of plate) in experiment [8] was 103% (inactive). Also, in experiment [9], the aptamer binding inhibition is 3% (inactive). The response in experiment [10] is -12.7% (inactive); in experiment [12], 4.11% (inactive). Also, in experiment [13], the binding (% of control) was 101% (inactive). Besides, the efflux inhibition (fraction of control) in experiment [14] was -0.13 (inactive). Moreover, the differentiation response in experiment [16] was -4% (inactive).

`CN1CCN(CC/C=C2/c3ccccc3Sc3ccc(S(=O)(=O)N(C)C)cc32)CC1`: the percent of DMSO control GFP in experiment [1] was 102% (inactive). Besides, the GFP response vs DMSO in [2] and in [4] was 109% (inactive) throughout. The percent response of DMSO control in experiment [3] is 94.5% (inactive). Moreover, the GFP response, % of DMSO in [5] is 94.8% (inactive). Further, in [6], the double positive events was determined as 68.4%. The vesicle binding response in experiment [6] is 202% (inactive). Besides, the inhibition in experiment [7] is 23% (inactive); in [11], -4.59% (inactive); in [15], 28% (inactive). In experiment [8], the superoxide response (% of plate) was 86% (inactive). For the same compound, the aptamer binding inhibition in experiment [9] is 4% (inactive). Further, the response in experiment [10] was -1.99% (inactive); in experiment [12], 11% (inactive). In [13], the binding (% of control) is 84.3% (inactive). For the same compound, the efflux inhibition (fraction of control) in experiment [14] was 0.02 (inactive). The differentiation response in experiment [16] was -13.3% (inactive).

For the compound `COc1cccc(C2CC(=O)C3=C(C2)Nc2ccccc2N(C(=O)CCC(=O)O)C3c2ccc(F)cc2)c1` (stereo not given), in experiment [1], the percent of DMSO control GFP was 95% (inactive). Besides, the GFP response vs DMSO in [2] was 149% (active); in experiment [4], 89.1% (inactive). In [3], the percent response of DMSO control was 102% (inactive). The GFP response, % of DMSO in experiment [5] was 93.8% (inactive). In [6], this compound gave a double positive events of 64%. In [6], the vesicle binding response was 213% (inactive). The inhibition in experiment [7] is 11.3% (inactive); in experiment [11] it was 30.9% (inactive); in experiment [15], 4% (inactive). For the same compound, the superoxide response (% of plate) in [8] was 98% (inactive). For the same compound, the aptamer binding inhibition in [9] was 4% (inactive). The response in [10] was -3.62% (inactive); in [12] it was -2.19% (inactive). In addition, the binding (% of control) in [13] is 102% (inactive). Also, the efflux inhibition (fraction of control) in [14] is -0.13 (inactive). In addition, the differentiation response in experiment [16] is -1.64% (inactive).

Take `Clc1ccc(CCNc2ncnc3nc[nH]c23)cc1`: the percent of DMSO control GFP in [1] is 97.4% (inactive). Also, the GFP response vs DMSO in experiment [2] is 108% (inactive); in experiment [4] it was 105% (inactive). In addition, in experiment [3], the percent response of DMSO control is 92% (inactive). Further, in [5], the GFP response, % of DMSO is 99.7% (inactive). For the same compound, in experiment [6], the double positive events stood at 60.8%. The vesicle binding response in experiment [6] was 127% (inactive). For the same compound, the results for the inhibition in experiment [7], in experiment [11] and in experiment [15] were 0.94% (inactive), 5.59% (inactive) and 10% (inactive), respectively. In addition, in experiment [8], the superoxide response (% of plate) was 108% (inactive). Also, in experiment [9], the aptamer binding inhibition was 4% (inactive). Also, the response in experiment [10] is -5.61% (inactive); in [12], -0.06% (inactive). Further, the binding (% of control) in experiment [13] was 97.2% (inactive). In addition, the efflux inhibition (fraction of control) in experiment [14] is 0.08 (inactive). The differentiation response in experiment [16] was -0.8% (inactive).
